Assay results as given in PubChem BioAssay AID1028 (SRMLSC, 2008).
Potency and affinity values are given separately.

What follows are molecules tested against diphosphomevalonate decarboxylase (Streptococcus pneumoniae D39) (UniProt Q9FD53) (assay: diphosphomevalonate decarboxylase inhibitor confirmation – biochemical, cuvette format, coupled NADH fluorescence (AID 1028)). Settings: purified DPM-DC, rate, at 50 µM, hits give high values;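 active = enzyme inhibitor confirmed by dose series, half-maximal inhibitory concentration at most 40 µM; inactive = the rest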.

inhibition, inactive:
Cc1ccc(C)c(-c2nc3cccc(N)c3o2)c1 -0.39%, Cc1ccc(C)c(-c2nc3ccc(N)cc3o2)c1 13%, Cc1cccc(-c2nc3ccccc3o2)c1 5.31%, Cc1ccccc1-c1nc2cc(N)ccc2o1 6.79%, O=C(c1ccccc1-n1sc2ccccc2c1=O)N1CCCC1 16.1%, Cc1ccccc1-c1nc2cccc(N)c2o1 -2.22%, CCCN(CCC)C(=O)c1ccccc1-n1sc2ccccc2c1=O 14.3%, COc1ccc2nc(-c3ccccc3C)oc2c1 4.59%, COc1ccc2oc(-c3cc(C)ccc3C)nc2c1 2.66%, COc1ccc2oc(-c3ccc([N+](=O)[O-])cc3)nc2c1 1.63%, COc1ccc2oc(-c3ccncc3)nc2c1 -0.2%, Cc1ccccc1-c1nc2ccccc2o1 1.75%, CN(C)C(=O)c1ccccc1-n1sc2ccccc2c1=O 16.7%, Nc1ccc2oc(-c3ccc(F)cc3)nc2c1 13.4%, COc1ccc2oc(-c3ccc(C)cc3)nc2c1 -3.06%, Cc1ccc(-c2nc3ccccc3o2)cc1 7.2%, Cc1ccc(-c2nc3ccccc3o2)cc1F 9.15%, COc1ccc2oc(-c3cccc(N)c3)nc2c1 -0.79%, Nc1ccc2oc(-c3cccc(F)c3)nc2c1 10.4%, COc1ccc2oc(-c3ccc(N)cc3)nc2c1 7.74%, COc1ccc(OC)c(-c2nc3cc(N)ccc3o2)c1 10.3%, CCN(CC)C(=O)c1ccccc1-n1sc2ccccc2c1=O 14.9%, Cc1ccc(C)c(-c2nc3cc([N+](=O)[O-])ccc3o2)c1 1.75%, Nc1ccc2oc(-c3ccc(Cl)cc3)nc2c1 12.8%
